CCHFV vOTU inh – blocks the CCHF virus ovarian tumor domain protease; AID 651958; inhibition, % at 11.5 µM; actives 0.55% (n = 370,000); CCHFV vOTU protease, Pep-AMC fluorescence; in the data active means inhibition above about 30%
FBA Mtb inh – inhibits M. tuberculosis FBA enzyme; actives 2.3% (n = 360,000); AID 588726; purified M. tuberculosis FBA, fluorescence read-out; inhibition, % at 1 µM; P9WQA3
Target sequence (P9WQA3 whole entry, looked up): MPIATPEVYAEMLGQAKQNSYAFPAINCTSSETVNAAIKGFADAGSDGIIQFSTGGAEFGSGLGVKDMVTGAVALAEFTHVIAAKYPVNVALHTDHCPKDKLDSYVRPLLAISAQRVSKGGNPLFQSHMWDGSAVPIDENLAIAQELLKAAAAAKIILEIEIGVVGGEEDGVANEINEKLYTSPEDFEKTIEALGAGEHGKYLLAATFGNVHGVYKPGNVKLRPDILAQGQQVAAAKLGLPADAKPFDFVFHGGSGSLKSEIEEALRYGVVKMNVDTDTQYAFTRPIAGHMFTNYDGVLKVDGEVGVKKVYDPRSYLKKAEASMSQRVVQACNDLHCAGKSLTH
GDH-TPI counter-1 – GDH-TPI coupled enzyme inhibition counter-screen; GDH-TPI coupled enzyme counterscreen, NADH absorbance; inhibition, % at 4.8 µM; actives 1.2% (n = 360,000); AID 588335; in the data active means inhibition above about 30%
RecA splice inh – blocks M. tuberculosis RecA intein splicing. inhibition, % (test concentration not listed). P9WHJ3. cell-free RecA intein splicing, fluorescence. AID 2221. actives 0.75% (n = 290,000); in the data active means inhibition above about 30%
Mtb FBA inh conf – Mtb FBA inhibition, confirmed | shares compounds with FBA Mtb inh | inhibition, % at 1 µM | actives 78% (n = 5,600) | purified M. tuberculosis FBA, fluorescence read-out | AID 651616
GDH-TPI counter-2 – inhibits GDH-TPI coupling enzymes, flagging Mtb FBA hits | GDH-TPI coupled enzyme counterscreen, fluorescence | inhibition, % at 1 µM | shares compounds with FBA Mtb inh | actives 81% (n = 5,600); in the data active means inhibition above about 10%
GDH-TPI DR – inhibits GDH-TPI coupling enzymes in dose response; shares compounds with FBA Mtb inh; GDH-TPI coupled enzyme assay, fluorescence, artifact counterscreen; IC50, µM; actives 79% (n = 170); AID 652145; call rule not given here
A number is an active result; n = inactive; x = no result shown; + = active, no number. Rows were chosen to be rich in hits. Some 4.2% of all compounds tested hit in one or more screens of this group. Unless noted, no stated cut-off is given here; in the data, active means inhibition above about 27%; inactive means the rest.

SMILES	CCHFV vOTU inh	FBA Mtb inh	GDH-TPI counter-1	RecA splice inh	Mtb FBA inh conf	GDH-TPI counter-2	others
O=C(Cc1cccc(NC(=O)C2CCN(C(=O)c3ccccc3)CC2)c1)Nc1cccc(C(=O)N2CCCCC2)c1	n	n	n	x	x	x
Cc1cccc(NC(=S)N(CCCN(C)C)Cc2cc3cc4c(cc3[nH]c2=O)OCO4)c1	n	27.4	n	n	n	n
O=C(CC[C@H]1O[C@@H](n2cnc3c(NC(=O)c4ccccc4)ncnc32)[C@H](O)[C@@H]1O)N[C@@H](CO)c1ccccc1	n	n	x	x	x	x
CC(C)N(C(=O)[C@H]1C[C@H](CC(=O)NC(C)(C)C)C(=O)N2CCc3c([nH]c4cc(-c5ccco5)ccc34)[C@]12C)C(C)C	n	n	n	x	x	x
CCc1nc2sc(C#N)c(N)c2c2c1CCCC2	n	49	n	n	+	171
CNc1ccccc1C(=O)OCC(=O)N1CCc2ccccc2C1	n	63.1	n	x	n	n
O=C(OCC(=O)N1CCN(c2ccccc2)CC1)c1ccccc1NCCO	n	100.5	n	n	+	+
CCOC1=C2[C@@H](CN(S(=O)(=O)c3ccc(C)cc3)[C@H]2c2ccccc2)[C@H]2C(=O)N(Cc3ccccc3)C(=O)[C@H]2C1	n	n	x	x	x	x
O=c1oc2c(O)cccc2cc1-c1nc2ccccc2[nH]1	n	55	n	n	142	103
COc1ccc(-c2cc(C(F)F)nc(-n3nc(C)cc3C)n2)cc1	n	52	n	n	63	44
Cc1ccc(OCC(=O)N(Cc2ccccc2)c2c(N)n(Cc3ccccc3)c(=O)[nH]c2=O)c(C)c1	n	n	n	x	x	x
O=C(O)c1cnc2ccc(Cl)cc2n1	n	n	n	x	x	x
Cc1coc2c1c(C)cc1oc(=O)c(CC(=O)N[C@@H](CC(C)C)C(=O)O)c(C)c12	n	79.0	n	n	177.0	141.2
CC(C)/C=C/CN1CCN(CCCc2ccccc2)C(CCO)C1 (centres undefined)	n	n	n	n	x	x
CCOC(=O)c1cc(-c2cc3ccccc3o2)nc2c1c(=O)[nH]c(=O)n2CCOC	n	46	n	n	n	n
Cc1ccccc1N1C(N)=NC(N)=NC1(C)C	n	76.2	n	n	+	+
O=C(O)CN1C(=O)/C(=C/c2ccccc2Br)Oc2ccccc21	n	83.1	n	n	n	n
CCC(c1nnc(SCC(=O)NC2CCCCC2)n1Cc1ccccc1)N(C)C (centres undefined)	n	43	n	n	+	153
O=C(Oc1ccc2c(=O)c(Oc3ccc4ccccc4c3)coc2c1)c1ccco1	n	39.7	n	n	42.1	35.3
CCOc1ccc(Cc2onc3c2C(=O)CC(C)(C)C3)cc1OCC	n	n	n	n	x	x
CN(Cc1cccc(F)c1)C(=O)C1CC(=O)N(c2ccc3c(c2)OCCO3)C1 (centres undefined)	n	35.1	n	x	+	+
Cc1ccc(S(=O)(=O)CCC(=O)OCC(=O)c2cc(C)n(C)c2C)cc1	n	n	n	x	x	x
O=C(Cc1c(F)c(F)c(F)c(F)c1F)Nc1nc(-c2ccccc2)cs1	n	n	n	n	x	x
CN(C)c1ccc(C=C2C=C(c3ccccc3)OC2=O)cc1	n	n	n	x	x	x
CSc1nccc(Oc2ccccc2Cl)n1	n	110.2	n	n	n	n	GDH-TPI DR=n
SMILES	CCHFV vOTU inh	FBA Mtb inh	GDH-TPI counter-1	RecA splice inh	Mtb FBA inh conf	GDH-TPI counter-2	others
CCOc1ccc(-n2c(COc3ccccc3)nnc2SCC(=O)Nc2ccc(OCc3ccccc3)cc2)cc1	n	x	x	x	x	x
COC(=O)c1ccc(C)c(NC(=O)CCNC(=O)c2ccc([N+](=O)[O-])cc2)c1	n	n	n	n	x	x
O=C(O)CSc1nc2ccccc2nc1Cc1ccccc1F	n	n	n	n	x	x
CSc1ccccc1NC(=O)CN(C)C(=O)c1ccc(-n2cccn2)cc1	n	n	n	x	x	x
COCCCn1c2nc3ccccc3nc2c2c(=O)n(CC3CCCO3)cnc21 (centres undefined)	n	78.6	n	n	n	n
COc1cc2[nH]c3c(N4CCC(C(N)=O)CC4)ncnc3c2cc1OC	x	x	x	n	x	x
Cc1c(C)c2ccc(OS(C)(=O)=O)cc2oc1=O	n	n	n	n	x	x
CCOc1ncccc1C(=O)OCC(=O)Nc1ccc(-c2nc3ccc(C)cc3s2)cc1	n	34	n	n	33	23
COc1ccc(-c2ccc(C(=O)NCCN(C)C)c3occc23)c(C)c1	n	33	n	x	33	25
CCOC(=O)Nc1ccc2c(c1)nc1n2CCN(CCOC)C1	n	36	n	n	75	73
CC(C)COC(=O)N1CCCCC1c1cc(C(=O)Nc2ccc3c(c2)OCO3)no1 (centres undefined)	n	n	n	x	x	x
CC1(C)C=Cc2cc3ccc(=O)oc3cc2O1	n	48.2	n	n	n	n	GDH-TPI DR=5.66
Cc1ccc2[nH]c3c(c2c1)CCNC3=O	n	75	n	n	113	93
Nc1cc2ccncc2c2ccccc12	n	102	n	n	+	+
NC(=NCc1ccccc1)NC(=O)c1nc(Cl)c(N)nc1N	n	36.6	n	n	32.5	36.8
COc1ccc(CCC(C)NCCc2ccc(Cl)cc2Cl)cc1 (centres undefined)	n	n	n	n	x	x
O=C(CSc1nnc(NC(=O)c2c(F)cccc2F)s1)NC1CCCC1	n	n	n	n	x	x
CC(=O)N1CCc2cc(S(=O)(=O)CCC(=O)Nc3ccccc3F)ccc21	n	n	n	n	x	x
C=CCOC(=O)COc1cc(C)cc2oc(=O)c3c(c12)CCC3	n	57	n	n	+	170
CN(C)CCCNC(=O)C[C@H]1C[C@H](C(=O)N2CCCCC2)[C@@]2(C)c3[nH]c4cc(-c5ccco5)ccc4c3CCN2C1=O	n	33.8	n	x	40.6	34.4
CCOC(=O)c1sc2nc(C)nc(NCCc3ccccn3)c2c1C	n	71	n	n	n	12
N/C(=N/OC(=O)c1cccc([N+](=O)[O-])c1)c1cccc([N+](=O)[O-])c1	n	n	n	n	x	x
O=C(Oc1ccccc1F)c1ccc2c(=O)n3c(nc2c1)CCC3	n	n	n	n	x	x
CCC(C)Sc1ccc(-c2nc3ccccn3c2NCc2ccccc2)cc1OC (centres undefined)	x	41	n	x	116	90
COc1ccccc1NC(=O)COC(=O)CCc1ccc(S(=O)(=O)N2CCOCC2)cc1	n	31.0	n	x	161.9	133.6
SMILES	CCHFV vOTU inh	FBA Mtb inh	GDH-TPI counter-1	RecA splice inh	Mtb FBA inh conf	GDH-TPI counter-2	others
CCSc1nc2c(c(=O)n(C)c(=O)n2C)n1Cc1ccc(Cl)cc1	n	n	n	n	x	x
CCOC(=O)C/C(C)=N\Nc1nc(-c2ccccc2)cs1	n	68.9	n	n	53.9	42.0
Cc1ccc(OC(=O)c2ccc(C)c([N+](=O)[O-])c2)cn1	n	n	n	n	x	x
O=C(COC(=O)c1ccc(F)cc1Cl)NC1CCS(=O)(=O)C1 (centres undefined)	n	n	n	x	x	x
COCCNC(=O)C1(C)CCN(C(=O)COc2ccc(Cl)cc2Cl)C1 (centres undefined)	n	n	n	x	x	x
COc1ccc(CSc2ccc(-c3nc4ccccn4c3NCc3ccccc3)cc2OC)cc1	n	34	n	n	31	28
